Assay results reported in PubChem BioAssay AID588790 (National Center for Advancing Translational Sciences (NCATS), 2011).
The whole screen tested about 1,200 compounds, of which about 85 (7%) were called active. The call rests on the fitted dose curve. The list comes from a sample in which actives are over-represented; it also holds similar structures and randomly drawn compounds. Where a call stands in place of a potency, no number is given.

Biological target: Beta-2 adrenergic receptor (Homo sapiens) (UniProt P07550)
Assay: qHTS assay of beta-arrestin-biased ligands of beta2-adrenergic receptor: Hit Validation with GloSensor
Details: W9-Glo22F cells, GloSensor cAMP luminescence, beta2AR agonism; series mostly up to 46.1 µM
Source text: The concept of biased agonism is an emerging concept of molecular pharmacology which proposes that seven transmembrane receptors (7TMRs) or G protein-coupled receptors (GPCRs), exist in multiple signaling conformations and complexes and that ligands (either agonists or antagonists) can induce signaling biased responses for distinct signal transduction cascades.
Furthermore, accumulating evidence over the last decade has drawn attention to a novel function of beta-arrestins as signal transducers that scaffold various signaling molecules upon activation of 7TMRs. […] This beta-arrestin-biased signaling presumably leads to distinct physiological outcomes from those by G protein activation.
Additionally, the active receptor conformations which […] on this beta-arrestin signaling are likely different from those activating G protein signaling
The goal of this screening project is to discover and optimize novel beta-arrestin-biased ligands for beta2-AR signaling. A luminescent cell-based assay for beta2-AR-mediated agonism, known as the Tango assay, has been validated in which ligand binding of a recombinant beta2-AR and subsequent recruitment of a recombinant beta-arrestin lead to the release of the transcriptional activator tTA, which upregulates transcription of a tTA-responsive luciferase gene. […] After compounds were identified in this primary screen, they were tested in a counter screen that used luminescence as measure through the GloSensor reagent.
NIH Molecular Libraries Probe Production Network [MLPCN]
NIH Chemical Genomics Center [NCGC]
PI: Bryan Roth (UNC) and Bob Lefkowitz (Duke)
2 uL of W9-Glo22F cells are dispensed into a white 1536-well plate. They are incubated overnight at 37 deg C at 5% CO2. 23 nL of compounds and controls are pinned into the wells. Then 2 uL of GloSensor is added and the plate is incubated for 10 min at room temperature.The plates are then read on the ViewLux for luminescence.
Potency means the concentration at half of the fitted maximal effect.

Sequence of Beta-2 adrenergic receptor (Homo sapiens) (P07550 whole entry, looked up): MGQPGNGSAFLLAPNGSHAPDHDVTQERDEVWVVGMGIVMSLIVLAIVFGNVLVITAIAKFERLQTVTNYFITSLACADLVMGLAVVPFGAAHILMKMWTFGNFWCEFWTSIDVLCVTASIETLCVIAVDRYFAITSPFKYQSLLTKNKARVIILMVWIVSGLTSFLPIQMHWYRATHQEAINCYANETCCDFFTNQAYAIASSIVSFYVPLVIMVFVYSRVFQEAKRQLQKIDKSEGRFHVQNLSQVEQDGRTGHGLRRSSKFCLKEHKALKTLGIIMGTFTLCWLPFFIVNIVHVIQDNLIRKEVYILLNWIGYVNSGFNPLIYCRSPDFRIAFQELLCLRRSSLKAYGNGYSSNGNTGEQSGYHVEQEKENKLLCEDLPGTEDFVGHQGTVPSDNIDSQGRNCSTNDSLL

Structure (SMILES) | Potency
COC(=O)C1=C(c2ccc(OCc3ccccc3)cc2)C[C@@H]2CC[C@H]1N2C(=O)NCc1cccc(C(F)(F)F)c1 | inactive
COc1cccc(C(=O)C2CCCN(Cc3cccc(C)n3)C2)c1 (stereo not given) | inactive
COC(=O)C1=C(c2ccc(F)cc2F)C[C@@H]2CC[C@H]1N2C(=O)NCCNC(C)=O | inactive
COC(=O)C1=C(c2ccc(OCc3ccccc3)cc2)C[C@@H]2CC[C@H]1N2C(=O)NCc1ccc(OC)c(OC)c1 | 4.11 µM (active)
O=C1NC(=O)N(Cc2ccccc2)C(=O)/C1=C/C=C/c1ccco1 | inactive
COC(=O)C1=C(c2ccc(-c3ccccc3)c(F)c2)C[C@@H]2CC[C@H]1N2C(=O)NCc1ccco1 | inactive
c1cncc(C2Nc3cccc4cccc(c34)N2)c1 | inactive
O=c1c2ccccc2nc(/C=C/c2ccc(O)c(O)c2)n1-c1ccccc1 | 32.6 µM (active)
COc1cccc(OCc2cc(C(=O)N3C[C@H]4C[C@@H](C3)c3cccc(=O)n3C4)no2)c1 | inactive
COC(=O)C1=C(c2ccc(OC)c(OC)c2)C[C@@H]2CC[C@H]1N2C(=O)NCc1cccc2ccccc12 | inactive
Clc1ccc2c(c1)C(c1ccccc1Cl)=NCc1nnc(N3CCN(CCOc4ccccc4)CC3)n1-2 | inactive
OC12ONC(c3ccccn3)C1N1CCC2CC1 (stereo not given) | inactive
COC(=O)C1=C(c2ccc(-c3ccccc3)c(F)c2)C[C@@H]2CC[C@H]1N2C(=O)NCCOc1ccc(OC)cc1 | inactive
COC(=O)C1=C(c2ccc(OCc3ccccc3)cc2)C[C@@H]2CC[C@H]1N2C(=O)NCc1cccc(OC)c1 | inactive
CNCC(O)c1ccc(OC(=O)C(C)(C)C)c(OC(=O)C(C)(C)C)c1 (stereo not given) | 0.259 µM (active)
